The supplement of paper PMC11417369
Whole data set: some 25,000 sequences, median “ln(normalized median fluorescence intensity)” near 6.7, cut for the highest 2% near 10. Only a selection was taken, and the highest values are over-represented in it overall.

tested on: PfHDP1 homeodomain (GST-tagged); test: gcPBM binding intensity (ln(normalized median fluorescence intensity)); higher = stronger DNA binding
Method in brief: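 Plasmodium falciparum DNA-binding domains carrying a GST tag were expressed in E. coli and applied for 1 h, at about 25 μg on average, to an Agilent 4 × 180k array. The array held primer-extended double-stranded 36-bp intergenic genomic probes together with negative controls, and binding took place in 1× PBS with 1% milk, 0.2 mg/ml BSA, 0.5% salmon testes DNA and 0.03% Triton X-100. An Alexa488 anti-GST antibody detected bound protein, and the array was scanned at 488 nm. Binding intensity is taken as the highest Masliner-normalised natural-log median intensity across replicate spots of either probe orientation.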

Question: How did the “gcPBM binding intensity (ln)” value turn out when “ATAAAAAAAAATATTTGTACACATATTTATATATTA [XGTACX_site8147]” was run?
Answer: 6.56

Question: “CGTATGTGCGGACATGCATGCAATATACAAGAAAAA [TGCATGCA_site145]” was tested. Which “gcPBM binding intensity (ln)” value did it give?
Answer: 7.01

Question: For “ATAAAAATATTGTCTAGTACATATTTATAATAAAAA [XGTACX_site7523]”, which “gcPBM binding intensity (ln)” value is on record?
Answer: 6.54

Question: Which “gcPBM binding intensity (ln)” value does the source give for “GTACACATATAATATACACACAACAAATATGCACAT [CACACA_site1010]” here?
Answer: 10.6

Question: “GTAATTTTTTTCTATACACACATATATATAATATAT [CACACA_site2655]” was tested. Which “gcPBM binding intensity (ln)” value did it give?
Answer: 7.08

Question: With “ATTATGCACCAACACACACACACACTCCTAAAAAAT [CACACA_site8822]” as the sequence, how does the “gcPBM binding intensity (ln)” value read?
Answer: 11.7

Question: How did the “gcPBM binding intensity (ln)” value turn out when “ATATATATATATGCATGTACATATATTTGTTATATC [XGTACX_site3197]” was run?
Answer: 9.16

Question: “TAATAATTATTGCACGCACACAAAAACCTATAGATT [CACACA_site2931]” was tested. Which “gcPBM binding intensity (ln)” value did it give?
Answer: 10.6

Question: Which “gcPBM binding intensity (ln)” value does the source give for “AATATTATTATTATTACACACACAATTATATTTACC [CACACA_site8061]” here?
Answer: 6.61

Question: With “TATATATATATATGTGCACACATAAAGATATTATTT [CACACA_site3734]” as the sequence, how does the “gcPBM binding intensity (ln)” value read?
Answer: 10.6

Question: “ATAAAAAAATTAAATACATGCACATATACACATACA [TGCATGCA_site129]” was tested. Which “gcPBM binding intensity (ln)” value did it give?
Answer: 8.6

Question: Which “gcPBM binding intensity (ln)” value does the source give for “AAAAAAAAAAAATGCACACATATATTTCCATATACA [CACACA_site1471]” here?
Answer: 9.96

Question: How did the “gcPBM binding intensity (ln)” value turn out when “TATATATATATCAAGTGTACTTGTGTTTGTAATATT [XGTACX_site8854]” was run?
Answer: 8.6

Question: Which “gcPBM binding intensity (ln)” value does the source give for “ATGTAAAACATAAAATGTACATATTATACAAACTAT [XGTACX_site5797]” here?
Answer: 6.87

Question: Which “gcPBM binding intensity (ln)” value does the source give for “TTTGAAAAGTTGAAATGTACACATTTACACATATTT [XGTACX_site1641]” here?
Answer: 6.24

Question: “TATAATATATTTTAATGTACGTACATCCCGATTAAT [XGTACX_site7651]” was tested. Which “gcPBM binding intensity (ln)” value did it give?
Answer: 6.63

Question: “TTCAAAACTTAAAATCGTACAAGACAATTATTATAT [XGTACX_site6626]” was tested. Which “gcPBM binding intensity (ln)” value did it give?
Answer: 6.32

Question: With “TAGCTTATAAGATATGCACACACAACACTTACAAAA [CACACA_site8174]” as the sequence, how does the “gcPBM binding intensity (ln)” value read?
Answer: 9.5

Question: How did the “gcPBM binding intensity (ln)” value turn out when “TAAATTAAAAAAAAAAACAAAAAAAAAGCAACAAAA [CACACA_negctrl_site1318]” was run?
Answer: 6.62

Question: With “TATATGTATAGAAAATGTACATATAAATATATATAT [XGTACX_site3420]” as the sequence, how does the “gcPBM binding intensity (ln)” value read?
Answer: 7.94

Question: With “TTTTAATTATATTATGCACACACAATTGGAAAAAAA [CACACA_site8598]” as the sequence, how does the “gcPBM binding intensity (ln)” value read?
Answer: 10.2

Question: For “AATGTATATTATTGCACACATATATAAAATTATGCT [CACACA_site1096]”, which “gcPBM binding intensity (ln)” value is on record?
Answer: 10.5

Question: With “TGTTTATCATATTTGTGTCCTCATTTTTTAGTATCA [XGTACX_site947]” as the sequence, how does the “gcPBM binding intensity (ln)” value read?
Answer: 6.62

Question: Which “gcPBM binding intensity (ln)” value does the source give for “ATGCACTCATTGTGCACACGCATATTACGAAAAGAA [CACACA_site2638]” here?
Answer: 10.8

Question: How did the “gcPBM binding intensity (ln)” value turn out when “AGACTATCATTTTTTTAACACACAAAAAAAATAAAA [CACACA_site9173]” was run?
Answer: 6.35

Question: With “CGCACTAAAAAACACACACACACACCCATATATATA [CACACA_site4152]” as the sequence, how does the “gcPBM binding intensity (ln)” value read?
Answer: 7.19

Question: How did the “gcPBM binding intensity (ln)” value turn out when “TAATATAGAAAATGCATACACACTTTATATATATAT [CACACA_site911]” was run?
Answer: 8.61

Question: “ATGCTTTTGTCATGTGCACACACGTATATATTATAT [CACACA_site4163]” was tested. Which “gcPBM binding intensity (ln)” value did it give?
Answer: 11

Question: Which “gcPBM binding intensity (ln)” value does the source give for “ACTGAAAAAAGAAATACACACATTCTGGATCAGATA [CACACA_site7760]” here?
Answer: 6.39

Question: How did the “gcPBM binding intensity (ln)” value turn out when “AATTTAATATAATGCACACATAAAAAAAAATTCAAA [CACACA_site2062]” was run?
Answer: 10.5

Question: “GAATAAAAAATATATGTGCACATATAAACTTAAAAT [GTGCAC_site9554]” was tested. Which “gcPBM binding intensity (ln)” value did it give?
Answer: 10.7

Question: Which “gcPBM binding intensity (ln)” value does the source give for “TTATTTATTTTTATATGTACACAAAAAAAAAAAAAA [XGTACX_site1459]” here?
Answer: 6.53

Question: Which “gcPBM binding intensity (ln)” value does the source give for “TCTTTCTTATTTTAATGATATTTATTCATTCCAGTT [CACACA_negctrl_site1679]” here?
Answer: 6.52

Question: “TCGTCTCAATAATTATAATAAAAAAATTCCTAAGTC [CACACA_negctrl_site338]” was tested. Which “gcPBM binding intensity (ln)” value did it give?
Answer: 6.28

Question: For “AGAAAGAAAATATATACACACAAAAAAAAATATATA [CACACA_site1412]”, which “gcPBM binding intensity (ln)” value is on record?
Answer: 6.61

Question: “TACTTATTTGATTGGGTGCATATATATAGTATGTAT [GTGCAC_site9845]” was tested. Which “gcPBM binding intensity (ln)” value did it give?
Answer: 9.2

Question: Which “gcPBM binding intensity (ln)” value does the source give for “TTCATGCTTATATGTGCACACACAAAAGAAAAGAAA [CACACA_site1656]” here?
Answer: 10.8

Question: Which “gcPBM binding intensity (ln)” value does the source give for “TTTAAAAAATTATATTCACACACATACACATATATA [CACACA_site8076]” here?
Answer: 6.95

Question: “TATAAAATAATTAAATGTACATAATATATAAAATAT [XGTACX_site6777]” was tested. Which “gcPBM binding intensity (ln)” value did it give?
Answer: 6.69

Question: “AGGAAAATTATGAATGGTACAGAATATATTAGGAGA [XGTACX_site6282]” was tested. Which “gcPBM binding intensity (ln)” value did it give?
Answer: 7.46

Question: For “TTTTTTTTTTATTTTGCACACTTCTAATTTAGTTGT [CACACA_site3429]”, which “gcPBM binding intensity (ln)” value is on record?
Answer: 10.7

Question: How did the “gcPBM binding intensity (ln)” value turn out when “TATGTGTATTTATTTGCATGTTGGTTGTATTTTTTC [TGCATGCA_site479]” was run?
Answer: 6.94

Question: How did the “gcPBM binding intensity (ln)” value turn out when “AACACTTTAATTTATGCACACATATGGAACAACAGC [CACACA_site8241]” was run?
Answer: 10.2

Question: For “TTCCTCTTAATATGTGCACACTAAATTATAACCTAA [CACACA_site5751]”, which “gcPBM binding intensity (ln)” value is on record?
Answer: 11.3

Question: For “ATATATATATATATATGTACTTATTTATCGTATTAT [XGTACX_site3520]”, which “gcPBM binding intensity (ln)” value is on record?
Answer: 9.59

Question: With “TTTTTTTTTTTTTTTTGTACTCATATCTACTATCAT [XGTACX_site274]” as the sequence, how does the “gcPBM binding intensity (ln)” value read?
Answer: 6.44

Question: Which “gcPBM binding intensity (ln)” value does the source give for “GTTTATGTATTATTATGTACGTATCATAATATATAT [XGTACX_site2385]” here?
Answer: 6.87
